# Compound activity: PubChem BioAssay, several laboratories
# HSP90 inh: HSP90 refolding inhibition in rabbit reticulocyte lysate. inhibition, % at 5.6 µM. hit rate 0.91% among 290,000. luciferase refolding luminescence, 3 h. AID 1789;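 active = inhibition above the screen-wide mean plus 3 SD, computed separately per campaign, cut at about 16% in these data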;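 note: 0% = DMSO wells and 100% = 60 µM geldanamycin wells; inhibitors lower the luminescence because luciferase stays unfolded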
# PG9 Ab binder: PG9 antibody binding by small molecule | TR-FRET gp120-PG9 antibody binding | inhibition, % at 6.7 µM | hit rate 0.43% among 360,000; in the data active = inhibition above about 8.5%
# SMARCA2 act: increases SMARCA2 function in MMTV reporter cells; hit rate 1% among 370,000; activation, % at 9.1 µM; MG213 cells, MMTV-luciferase reporter, dexamethasone, overnight; AID 652017; in the data active = activation above about 7.8%;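 note: 0% = vehicle wells and 100% = reference activator wells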
# GAA850 FXN act: increases GAA850 frataxin promoter reporter activity. AID 540364. HEK293 lucGAA850 FXN promoter luciferase reporter, 24 h; percent of 10 µM SAHA response. hit rate 0.56% among 360,000. activation, % at 6 µM;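 active = activation above the average of all compounds screened plus 3 SD, cutoff fixed separately per campaign, cut at about 7.5% in these data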;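 note: 0% = DMSO wells and 100% = 10 µM SAHA wells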
# HSF1 inhib: HSF1 inhibition; NIH3T3-HGL HSE-luciferase, MG132-induced, luminescence 8 h; active compounds read low; activity change, negative = inhibition, % at 7.5 µM (by protocol); hit rate 0.77% among 300,000;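 active = more than half of replicate wells show activity change below -50%, luminescence cut by over half; inconclusive = some wells, but at most half, below -50%; inactive = no replicate well below -50%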;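 note: luciferase reports HSF-1 transcriptional activity via heat shock element; 0% = median of DMSO wells and -100% = zero luminescence signal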
# AI-2 QS modul: modulators of Vibrio harveyi AI-2 quorum sensing system. Vibrio harveyi JMH597 AI-2 luminescence/OD600 ratio, 9 h; active compounds read low; strain lacks LuxN and CqsS sensors; 0 = neutral-control median. activity change, % at 7.5 µM. hit rate 0.4% among 300,000; in the data active = activity change below about -75%, passing the limit was not always enough; inconclusive = no clear call, values can overlap the other calls;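 note: luminescence divided by OD600 gain over 9 h not by final OD600 alone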
# SMARCA2 act conf: SMARCA2 activation, confirmation screen; hit rate 30% among 3,500; MG213 cells, MMTV-luciferase with dexamethasone, luminescence, overnight; MG213 cells expressing E1A, Rb sequestered; DMSO wells 0%, reference activator 100%; activation, % at 9.1 µM; shares compounds with SMARCA2 act;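 active = activation above its plate's cutoff, the mean activation of tested wells plus 3 SD, cut at about 7.9% in these data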
# VP16 Luc act: GAL4-VP16 reporter activation counter-screen; shares compounds with SMARCA2 act; HEK293 GAL4-VP16 pG5luc reporter, luciferase luminescence; scaled: DMSO wells 0%, SAHA wells 100%; activation, % at 9.1 µM; hit rate 41% among 3,500; AID 686939;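 active = activation above the solvent-only control well mean plus 3 SD, averaged across control plates, cut at about 5.2% in these data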
# * hit, by the source's call; ? = inconclusive; . = not tested or not shown. Sampled rows, rich in hits. Any-hit rate of the full collection: about 3.4%.
SMILES,HSP90 inh,PG9 Ab binder,SMARCA2 act,GAA850 FXN act,HSF1 inhib,AI-2 QS modul,SMARCA2 act conf,VP16 Luc act
Cc1ccc(NC(=O)CSc2nc3ccccc3c(=O)n2CCCN2CCCCC2)cc1C,5.4,-1.4,12.7*,-3.0,2.8,13.2,6.0,2.6
OCC1OC(n2cnc3c(NCCc4ccccc4)ncnc32)C(O)C1O (configuration not stated),.,-0.2,10.8*,4.8,2.7,22.6,5.5,7.8*
Cc1nnc(NCc2ccco2)s1,0.6,0.7,0.2,-0.1,-6.9,-1.9,.,.
Cc1ccc(/C=N/NC(=O)Nc2ccccc2)o1,0.3,-3.3,8.2*,7.5,17.2,4.8,11.8*,10.3*
O=S(=O)(Cc1noc(-c2ccccc2Cl)n1)c1ccccn1,1.6,-2.9,16.2*,3.0,23.0,6.2,4.3,9.3*
O=[N+]([O-])c1cccc(-c2noc(-c3cccs3)n2)c1,-6.0,1.0,10.7*,1.8,42.7,.,4.5,4.0
CC1=C/C(=N\NC(=S)Nc2cccnc2)CC(C)(C)C1,0.9,0.3,8.1*,3.1,4.4,25.6,-12.2,21.1*
Cc1ccc(C(=O)N/N=C2\CCc3ccccc32)c(C)c1,3.6,-0.5,8.5*,2.4,-15.3,3.6,7.2,11.0*
O=C(N/N=C/c1sc2ccccc2c1O)c1cccc2ccccc12,5.5,-8.9,-5.2,-2.4,4.0,?,.,.
O=C(/C=C/c1ccco1)Nc1ccc(CN2CCOCC2)cc1,-0.5,-1.6,9.4*,1.7,.,18.4,9.2*,10.5*
COc1ccc([C@@H]2[C@@H]3C(=O)N(C(C)(C)C)C(=O)[C@@H]3[C@]3(Cc4ccccc4)C(=O)N(c4cccc(Cl)c4)C(=O)N23)cc1,.,1.2,2.1,1.6,2.5,36.0,.,.
CC(C)(C)c1ccc(C(=O)N/C(N)=N/c2nc3ccccc3o2)cc1,7.0,.,.,0.7,-0.7,18.2,.,.
C#CCN(Cc1cccc(F)c1)C(=O)c1nnc2c3cc(F)ccc3n(S(=O)(=O)c3ccc(OC)cc3)c2n1,.,1.9,-3.1,.,.,.,.,.
CCCCNS(=O)(=O)/C=C/c1ccccc1CCNC(=O)OC(C)(C)C,.,.,-3.2,.,.,.,.,.
Fc1cccc(Cl)c1CSc1nnc2ccccn12,1.3,-1.5,8.6*,1.3,11.8,11.4,7.5,3.1
O=C(Nc1nc2ccsc2c(=O)s1)c1ccc(Cl)cc1,-3.5,0.4,13.8*,5.2,21.2,24.4,10.4*,9.1*
CC1CCN(c2nc3ccc(C(=O)NCCCN4CCCCC4C)cc3s2)CC1 (configuration not stated),8.1,0.8,8.1*,3.1,-39.8,10.2,15.4*,14.6*
CCCC(C)C(=O)NC1CCCCN(Cc2ccc(C)cc2)C1=O (configuration not stated),.,.,-3.1,.,.,.,.,.
Cc1cccc(C)c1Nc1nc2ccccc2o1,-1.6,0.6,-0.9,-0.5,1.6,6.3,.,.
Nc1ccccc1C=C1Cc2ccccc2C1=O,.,-3.5,6.5,4.8,.,.,.,.
COc1ccc(C2NC(=O)NC(C)=C2C(=O)OCc2ccccc2)cc1 (configuration not stated),-0.2,-0.6,13.6*,2.2,2.8,36.2,4.3,0.6
c1ccc(CNn2nnc3ccccc32)cc1,.,-0.8,11.7*,.,.,.,10.0*,11.4*
COc1ccc(C(=O)N/C(N)=N/c2nc3ccccc3o2)cc1,0.2,3.7,-2.1,1.3,21.4,-8.0,.,.
COc1cccc(NC(=O)c2oc3ccccc3c2NC(=O)c2ccc3c(c2)OCO3)c1,-4.0,0.8,1.7,2.2,11.1,24.8,.,.
CCCc1c(-c2cccc(Br)c2)ncn1CCc1ccccc1OC,.,0.2,-4.1,.,.,.,.,.
SMILES,HSP90 inh,PG9 Ab binder,SMARCA2 act,GAA850 FXN act,HSF1 inhib,AI-2 QS modul,SMARCA2 act conf,VP16 Luc act
CC1CCCC(C)N1CCCNC(=O)c1ccc2nc(N3CCCCC3)sc2c1 (configuration not stated),8.2,-0.1,17.6*,4.3,-5.3,1.7,9.8*,17.4*
O=C(N/N=C/C(Cl)=C\c1ccccc1)c1ccco1,-3.5,-3.9,12.3*,2.3,31.9,4.8,7.5,8.3*
COC(=O)C1=C(C)N(C)C(=NCc2ccc3c(c2)OCO3)NC1c1ccc(C(F)(F)F)cc1 (configuration not stated),.,-0.4,-2.7,.,.,.,.,.
O=C(CSc1nnc(-c2ccccc2)n1-c1ccccc1)NN=C/C=C\c1ccccc1[N+](=O)[O-],.,.,-6.6,.,.,.,.,.
Cc1ccc(SCc2[nH]nc3c2C(c2ccco2)C(C#N)=C(N)O3)cc1 (configuration not stated),5.4,0.2,1.3,1.9,19.3,21.3,.,.
C=CCn1c(SCC(=O)NCc2ccco2)nc2ccccc2c1=O,-1.7,0.9,-2.3,2.7,5.8,13.8,.,.
Cc1cc(N2CCNC[C@H]2C)ccc1N1C[C@@H](C)O[C@@H](C)C1,.,-2.8,-2.0,.,.,.,.,.
Nc1c(C(=O)N2CCCCC2)sc2nc3c(cc12)CCCC3,3.8,1.1,5.2,2.7,-1.4,.,.,.
CCN(CC)C(=O)CSc1nc(N)c2c3c(sc2n1)CC(C)CC3 (configuration not stated),-0.6,-2.6,8.3*,6.9,19.3,32.7,4.1,8.1*
COc1ccc(-c2cnc3c(NC=O)cc(-c4ccccc4)cn23)cc1OC,.,1.7,13.7*,1.9,.,.,10.1*,6.1*
COC(=O)CSc1nnc(-c2ccc(NS(=O)(=O)c3ccc(C(C)(C)C)cc3)cc2)o1,.,.,0.6,.,.,.,.,.
C=CCn1c(SCC(=O)NCc2ccco2)nnc1-c1ccc2ccccc2n1,6.5,-1.5,8.3*,0.7,9.0,12.9,-1.3,0.8
COc1cccc(CNC(=O)[C@@H]2CCCN2C(=O)[C@@H]2CCCN2S(=O)(=O)c2ccc(OC)c(C)c2)c1,.,-0.8,9.1*,.,.,.,0.9,0.7
CCOC(=O)[C@H](CCc1ccccc1)N[C@@H](C)C(=O)N1Cc2cc(OC)c(OC)cc2C[C@H]1C(=O)O,.,.,4.6,.,.,.,.,.
Cc1csc(NC(=O)c2nc3nccc(C)n3n2)n1,2.8,-1.7,8.6*,2.8,11.7,19.4,3.7,4.2
Cc1ccc(NC(=O)Cc2noc3ccccc23)nc1,3.2,-2.9,9.3*,3.1,-1.5,23.0,7.5,2.5
O=c1c(-c2ccco2)nc2ccccc2n1C(CCc1ccccc1)c1nc2ccccc2[nH]1 (configuration not stated),.,1.7,10.8*,.,.,.,-2.5,1.9
COc1ccc(CCNC(=O)C(=O)NCC2OCCN2C(=O)c2ccc(Cl)cc2)cc1OC (configuration not stated),-3.9,-0.3,9.5*,1.3,2.9,28.3,-0.1,0.8
COc1cccc(-c2nnc(-c3ccc(C(F)(F)F)cc3)o2)c1,-1.7,1.1,0.6,2.3,17.4,17.3,.,.
Oc1cccc2ccc(/C=C/c3ccccc3Br)nc12,-1.1,0.6,5.1,-0.1,15.6,36.5,.,.
O=C1c2ccccc2C(=O)N1CCCCNc1ccccc1,.,0.1,-2.7,-1.9,.,.,.,.
